Data published in PubChem BioAssay.
Activity calls are given as the source filed them.

How the values were obtained:
[1] = test system: Plasmodium falciparum Sir2 (PF13_0152, Sir2A); assay: pfSir2 binders on small-molecule microarrays, primary screen, biochemical, small-molecule microarray, 635 nm fluorescence (AID 1098); details: small-molecule microarray binding, fluorescence 635 nm; higher = more signal;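 note: score merges spot fluorescence intensity with its signal-to-noise ratio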
[2] = small-molecule microarray binders of probe aDKK1, primary screen, biochemical, biotinylated probe, 635/667 nm fluorescence (AID 1099); details: higher = more signal;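 note: score merges 667nm spot fluorescence with signal to noise across triplicate slides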
[3] = small-molecule microarray binders of probe aCHRDL2, primary screen, biochemical, biotinylated probe, 635/667 nm fluorescence (AID 1100); details: higher = more signal
[4] = splicing luciferase reporter signal modulators, primary screen, spliceosome inhibition project, cell-based, HEK293, splice +/- reporter (AID 1101); details: luminescence, 24 h, higher = more signal, called active from +8 up or from −8 down;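 note: HEK293 cells carrying a splicing-competent luciferase reporter gene; test concentration not given here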
[5] = target: Fibroblast growth factor 10 (Homo sapiens) (UniProt O15520); assay: FGF10 binders on small-molecule microarrays, primary screen, biochemical, small-molecule microarray, 635 nm fluorescence (AID 1102); details: FGF10 binding, fluorescence 635 nm, higher = more signal
[6] = test system: glycogen synthase kinase-3 (GSK3A per assay name; protocol says GSK3B); assay: GSK3 binders on small-molecule microarrays, primary screen, biochemical, small-molecule microarray, 635 nm fluorescence, GSK3A (AID 1103); details: small-molecule microarray binding, fluorescence 635 nm; higher = more signal; note: the record names both GSK3A and GSK3B
[7] = target: Epidermal growth factor receptor (Homo sapiens) (UniProt P00533); assay: EGFR binders on small-molecule microarrays, primary screen, biochemical, small-molecule microarray, 635 nm fluorescence (AID 1104); details: EGFR binding, higher = more signal;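 note: score merges 667 nm emission intensity with spot signal to noise over triplicate slides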
[8] = target: Follistatin-related protein 3 (Homo sapiens) (UniProt O95633); assay: FSTL3 binders on small-molecule microarrays, primary screen, biochemical, small-molecule microarray, 635 nm fluorescence (AID 1105); details: FSTL3 binding, higher = more signal;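 note: score merges emission near 667 nm and signal to noise per printed spot across three slides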
[9] = target: Dickkopf-related protein 1 (Homo sapiens) (UniProt O94907); assay: DKK1 binders on small-molecule microarrays, primary screen, biochemical, small-molecule microarray, 635 nm fluorescence scan (AID 1106); details: DKK1 binding, higher = more signal;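 note: score merges emission near 667 nm with signal to noise over three replicate slides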
[10] = test system: Inhibin beta A chain (activin A); assay: INHBA (activin A) binders on microarrays, primary screen, biochemical, small-molecule microarray, 635 nm fluorescence scan (AID 1107); details: small-molecule microarray binding, higher = more signal;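 note: mouse activin A protein probed at 4.33 µg/mL on printed slides; score merges bound-protein fluorescence near 667 nm with spot signal-to-noise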
[11] = test system: Human papillomavirus type 1a protein E7 (residues 44-93); assay: HPV1a E7 fragment binders on microarrays, primary screen, biochemical, small-molecule microarray, residues 44-93, 635 nm fluorescence (AID 1108); details: small-molecule microarray binding, fluorescence 635 nm; higher = more signal;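 note: E7 fragment applied at 1 µg/mL in TBST for 1 h at 4 C; score combines spot fluorescence with its signal to noise ratio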
[12] = modulators of HCV replicon luciferase signal, primary screen, HCV replication inhibitor project, Huh7 cells, luciferase reporter (AID 1109); details: 48 h, higher = more signal;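 note: huh7 hepatoma cells harbouring a luciferase neomycin HCV replicon reporter; luciferase luminescence as measure of HCV replicon replication; test concentration not given here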
[13] = target: Left-right determination factor 2 (Homo sapiens) (UniProt O00292); assay: LEFTY2 binders on small-molecule microarrays, primary screen, biochemical, small-molecule microarray, 635 nm fluorescence scan (AID 1110); details: LEFTY2 binding, higher = more signal
[14] = target: Calmodulin-1 (Homo sapiens) (UniProt P0DP23); assay: CALM1 binders on microarrays, EGTA buffer, profiling panel, biochemical, small-molecule microarray, Cy5-labelled CALM1 (AID 1111); details: Cy5-CALM1 binding fluorescence, higher = more signal;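 note: labelled calmodulin applied in Tris saline Tween buffer holding calcium plus EGTA and DTT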
[15] = target: Calmodulin-1 (Homo sapiens) (UniProt P0DP23); assay: calcium-bound CALM1 binders on microarrays, profiling panel, artefact control for SMM control-protein annotation, biochemical, small-molecule microarray, Cy5-labelled CALM1, plus calcium (AID 1112); details: Cy5-CALM1 binding fluorescence, higher = more signal;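 note: score merges spot fluorescence with signal to noise from triplicate slides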
[16] = small-molecule microarray binders of probe aWnt5a, primary screen, biochemical, biotinylated probe, 635/667 nm fluorescence (AID 1113); details: higher = more signal;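 note: score merges 667 nm fluorescence intensity with signal-to-noise per printed feature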
[17] = small-molecule microarray binders of probe aShh, primary screen, biochemical, biotinylated probe, 635/667 nm fluorescence (AID 1114); details: higher = more signal;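 note: probe is biotin-labelled aShh protein from a stem cell growth factor screen; measures binding of labelled protein to compounds printed on the slide; score merges feature fluorescence at 667 nm with signal-to-noise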
[18] = small-molecule microarray binders of probe aNog, primary screen, biochemical, biotinylated probe, 635/667 nm fluorescence (AID 1115); details: higher = more signal;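 note: probe is biotinylated aNog protein used at 0.15 µg/mL for 1 h at 4 C; z-score combines 667 nm fluorescence of each spot with its signal to noise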
[19] = target: Torsin-1A-interacting protein 1 (Homo sapiens) (UniProt Q5JTV8); assay: LAP1 binders from COS7 cell lysate, primary screen, small-molecule microarray, 635/667 nm fluorescence (AID 1116); details: COS7-hLAP1 lysate binding, 635 nm fluorescence, higher = more signal
[20] = target: Alpha-bungarotoxin (Bungarus multicinctus) (UniProt P60615); assay: alpha-bungarotoxin binders on microarray, profiling panel, artefact control for SMM control protein annotation, biochemical, small-molecule microarray, Alexa647 label, 635/667 nm fluorescence (AID 1117); details: alpha-BTX-A647 binding fluorescence, higher = more signal
Alpha-bungarotoxin (Bungarus multicinctus), sequence (P60615 whole entry, looked up): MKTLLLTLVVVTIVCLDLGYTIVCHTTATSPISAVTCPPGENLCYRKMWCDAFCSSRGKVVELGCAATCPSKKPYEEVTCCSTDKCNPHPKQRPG

Follistatin-related protein 3 (Homo sapiens), sequence (O95633 whole entry, looked up): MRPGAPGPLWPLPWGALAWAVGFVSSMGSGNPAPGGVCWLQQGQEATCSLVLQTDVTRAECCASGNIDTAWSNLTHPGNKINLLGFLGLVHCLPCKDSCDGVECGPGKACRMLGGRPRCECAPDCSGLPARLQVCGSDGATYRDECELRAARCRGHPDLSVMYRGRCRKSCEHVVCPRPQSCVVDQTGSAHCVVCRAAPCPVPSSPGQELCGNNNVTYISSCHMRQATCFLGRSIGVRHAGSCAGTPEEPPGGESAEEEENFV
Left-right determination factor 2 (Homo sapiens), sequence (O00292 whole entry, looked up): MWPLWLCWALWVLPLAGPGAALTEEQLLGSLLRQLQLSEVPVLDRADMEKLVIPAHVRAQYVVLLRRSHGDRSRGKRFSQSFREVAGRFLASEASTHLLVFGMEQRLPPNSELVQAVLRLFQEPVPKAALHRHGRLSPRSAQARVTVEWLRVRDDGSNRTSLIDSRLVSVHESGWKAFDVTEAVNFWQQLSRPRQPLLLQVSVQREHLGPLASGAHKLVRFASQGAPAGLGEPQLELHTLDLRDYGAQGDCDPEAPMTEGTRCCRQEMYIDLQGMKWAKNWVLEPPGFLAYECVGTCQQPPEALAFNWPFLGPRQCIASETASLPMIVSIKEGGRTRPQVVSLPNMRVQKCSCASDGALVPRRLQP
Epidermal growth factor receptor (Homo sapiens), sequence (P00533 whole entry, looked up): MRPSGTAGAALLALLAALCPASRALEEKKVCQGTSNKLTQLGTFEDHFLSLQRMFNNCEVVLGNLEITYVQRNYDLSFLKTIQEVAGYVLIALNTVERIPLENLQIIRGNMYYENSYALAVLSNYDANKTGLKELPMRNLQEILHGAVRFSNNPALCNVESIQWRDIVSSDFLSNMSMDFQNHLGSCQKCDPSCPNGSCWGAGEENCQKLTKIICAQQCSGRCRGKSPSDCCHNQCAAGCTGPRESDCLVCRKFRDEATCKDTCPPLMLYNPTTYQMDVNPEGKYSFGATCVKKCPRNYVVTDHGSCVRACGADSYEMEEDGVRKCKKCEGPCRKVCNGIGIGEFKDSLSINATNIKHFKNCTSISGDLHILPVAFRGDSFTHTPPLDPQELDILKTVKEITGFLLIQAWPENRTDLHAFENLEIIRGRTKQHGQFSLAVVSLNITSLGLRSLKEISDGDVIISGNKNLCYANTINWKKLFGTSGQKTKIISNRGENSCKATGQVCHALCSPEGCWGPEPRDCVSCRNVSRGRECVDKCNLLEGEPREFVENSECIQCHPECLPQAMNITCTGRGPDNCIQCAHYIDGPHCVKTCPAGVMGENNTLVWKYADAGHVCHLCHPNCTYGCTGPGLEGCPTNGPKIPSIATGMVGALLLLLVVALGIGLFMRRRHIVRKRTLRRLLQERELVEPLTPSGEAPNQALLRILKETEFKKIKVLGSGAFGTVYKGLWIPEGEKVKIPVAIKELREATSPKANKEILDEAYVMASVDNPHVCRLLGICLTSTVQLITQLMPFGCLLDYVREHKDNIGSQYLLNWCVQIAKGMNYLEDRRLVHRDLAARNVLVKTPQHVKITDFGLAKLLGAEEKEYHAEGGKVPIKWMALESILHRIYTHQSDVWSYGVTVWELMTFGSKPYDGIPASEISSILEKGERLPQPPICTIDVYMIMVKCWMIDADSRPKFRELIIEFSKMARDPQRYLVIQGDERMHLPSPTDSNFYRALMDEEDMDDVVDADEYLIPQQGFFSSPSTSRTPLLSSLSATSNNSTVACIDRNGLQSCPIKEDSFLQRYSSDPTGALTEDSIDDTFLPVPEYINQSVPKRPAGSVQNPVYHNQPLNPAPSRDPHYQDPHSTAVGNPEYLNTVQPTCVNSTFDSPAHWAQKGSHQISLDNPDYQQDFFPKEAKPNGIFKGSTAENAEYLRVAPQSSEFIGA
Dickkopf-related protein 1 (Homo sapiens), sequence (O94907 whole entry, looked up): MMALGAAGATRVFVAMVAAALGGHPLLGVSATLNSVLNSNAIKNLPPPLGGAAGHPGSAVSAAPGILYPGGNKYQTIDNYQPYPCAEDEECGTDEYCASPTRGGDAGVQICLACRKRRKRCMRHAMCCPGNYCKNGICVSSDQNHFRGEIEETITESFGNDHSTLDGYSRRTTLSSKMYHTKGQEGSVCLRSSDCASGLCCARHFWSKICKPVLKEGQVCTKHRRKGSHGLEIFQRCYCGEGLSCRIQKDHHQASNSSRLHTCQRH
Torsin-1A-interacting protein 1 (Homo sapiens), sequence (Q5JTV8 whole entry, looked up): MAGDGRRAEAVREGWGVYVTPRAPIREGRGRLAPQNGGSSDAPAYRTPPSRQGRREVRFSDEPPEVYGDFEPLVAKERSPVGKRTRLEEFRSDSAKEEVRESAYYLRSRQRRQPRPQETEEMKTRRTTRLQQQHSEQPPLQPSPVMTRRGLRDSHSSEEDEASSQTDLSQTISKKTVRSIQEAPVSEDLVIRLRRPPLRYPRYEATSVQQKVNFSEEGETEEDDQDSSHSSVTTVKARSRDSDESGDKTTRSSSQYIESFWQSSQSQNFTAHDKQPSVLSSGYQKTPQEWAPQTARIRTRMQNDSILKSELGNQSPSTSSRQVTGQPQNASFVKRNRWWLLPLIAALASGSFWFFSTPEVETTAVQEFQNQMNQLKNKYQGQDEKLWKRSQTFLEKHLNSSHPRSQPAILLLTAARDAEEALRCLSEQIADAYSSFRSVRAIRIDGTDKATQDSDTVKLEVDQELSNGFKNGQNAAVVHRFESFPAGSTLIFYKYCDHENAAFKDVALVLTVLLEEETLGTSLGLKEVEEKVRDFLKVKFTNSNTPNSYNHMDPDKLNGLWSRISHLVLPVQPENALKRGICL
Fibroblast growth factor 10 (Homo sapiens), sequence (O15520 whole entry, looked up): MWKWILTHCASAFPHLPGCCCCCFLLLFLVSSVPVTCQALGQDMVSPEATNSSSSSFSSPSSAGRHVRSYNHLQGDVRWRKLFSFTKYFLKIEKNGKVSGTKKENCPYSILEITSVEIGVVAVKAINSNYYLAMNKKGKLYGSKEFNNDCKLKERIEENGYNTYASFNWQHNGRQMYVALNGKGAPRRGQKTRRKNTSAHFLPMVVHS

Structure (SMILES) | composite z-score [1] | composite z-score [2] | composite z-score [3] | z-score [4] | composite z-score [5] | composite z-score [6] | composite z-score [7] | composite z-score [8] | composite z-score [9] | composite z-score [10] | composite z-score [11] | z-score [12] | composite z-score [13] | composite z-score [14] | composite z-score [15] | composite z-score [16] | composite z-score [17] | composite z-score [18] | composite z-score [19] | composite z-score [20]
CCCCC(=C=CC[C@H](O)c1ccc(OCCO)cc1)C[C@H](O)COCc1ccccc1 | 1.07 | -0.221 | -0.0323 | -0.639 (inactive) | 0.793 | -0.171 | -0.304 | -0.603 | -0.259 | 1.12 | 0.383 | -1.77 | -0.233 | -0.567 | -0.377 | -0.0685 | 0.14 | -0.0168 | 0.941 | 0.134
CCOC(=O)C1=C[C@@H](C(C)(C)C)N(S(=O)(=O)c2ccc(C)cc2)[C@H]1c1cccc(Cl)c1 | 0.758 | 0.821 | 0.182 | -0.517 (inactive) | 0.907 | 1.31 | 0.427 | 1.36 | 0.0675 | -0.213 | 0.941 | -2.85 | 0.553 | 1.09 | 0.321 | 0.137 | 0.186 | -0.136 | 0.715 | 1.27
C=CCC(OC(C)=O)[C@@H]1[C@@H](N(Cc2cccc3ccccc23)C(=O)Cc2ccc(F)cc2)c2cc(OCCCO)ccc2N1C(=O)c1ccc(-c2ccccc2)cc1 (stereo not given in full) | -0.171 | 0.592 | 0.976 | -0.312 (inactive) | -0.219 | -0.502 | -0.304 | 0.047 | -0.506 | 1.45 | -0.658 | -1.09 | -0.197 | -0.573 | 0.992 | -0.236 | -0.0035 | 0.0812 | 0.171 | -0.395
COc1ccc([Si](C)(C)[C@H]2[C@H](CC(=O)N3CCC[C@H]3CO)O[C@@]3(C(=O)N(Cc4ccc(N5CCC5=O)cc4)c4ccccc43)[C@@H]2C)cc1 | 1.49 | -0.248 | -0.567 | -0.805 (inactive) | 1.34 | 1.29 | 0.838 | 1.41 | 0.774 | -0.525 | 1.13 | -1.88 | 0.794 | 0.865 | 0.0623 | -0.0735 | -0.0709 | -0.484 | 1.53 | 1.79
CC1CC/C=C\[C@H]2OC34C=CCN(CCN5CCOCC5)C(=O)[C@H]3N(C(C)CO)C(=O)[C@@H]4C2C(=O)O1 (stereo not given in full) | 0.489 | -0.356 | -0.415 | 1.02 (inactive) | -0.42 | -0.42 | -0.599 | -0.214 | -0.0076 | 1.14 | 0.523 | -0.91 | -0.536 | -0.666 | -1.4 | -0.199 | 0.147 | -0.373 | -0.719 | -0.807
Cc1ccc([C@H]2C(C(=O)O)=C[C@@H](C(C)(C)C)N2S(=O)(=O)c2ccc(C)cc2)cc1 | 1.03 | 1.05 | 1.06 | 0.0856 (inactive) | 1.1 | 1.31 | 0.0496 | 1.17 | -0.591 | 0.265 | 1.41 | 0.0372 | 0.326 | 1.94 | 0.516 | 0.058 | 0.348 | 1.34 | 1.4 | 1.43
CCOC(=O)C1=C[C@@H](C(C)(C)C)N(S(=O)(=O)c2ccc(C)cc2)[C@H]1c1ccccc1 | 0.104 | 1.44 | 1.22 | 1.07 (inactive) | 0.982 | 1.29 | 0.591 | 1.26 | 0.743 | 0.556 | 0.834 | -2.05 | 0.561 | 1.99 | 0.838 | 0.0873 | 0.0469 | 0.109 | 1.26 | 1.11
COCC(=C=CC[C@@H](O)c1cccc(OCCO)c1)CCO | 1.03 | 0.0771 | 0.268 | 0.317 (inactive) | 0.984 | 0.162 | -0.846 | 0.167 | -0.111 | 0.598 | 0.328 | 0.22 | -0.313 | 0.32 | 0.281 | 0.129 | -0.372 | -0.0987 | 0.69 | 1.73
COC(=O)[C@@]1(Cc2ccc(F)cc2)[C@H]2c3cc(C(=O)N(C)C)n(Cc4ccc(O)c(OC)c4)c3C[C@H]2CN1C(=O)c1ccccc1 | 0.472 | 0.0331 | 0.128 | -4.34 (inactive) | 0.448 | 0.538 | 0.269 | 0.0792 | 0.134 | 0.937 | 0.347 | -1.05 | -0.0182 | 1.17 | -0.0337 | 0.0776 | 0.207 | -0.186 | -0.105 | 0.412
COCC1=C2[C@@H](CCc3ccccc3)OB(O)C[C@@H]2[C@@H]2C(=O)N(C)C(=O)[C@@H]2C1 | -0.069 | -0.333 | -0.57 | 0.348 (inactive) | 0.711 | -0.0422 | 0.3 | 0.146 | 0.216 | 0.808 | -0.152 | -1.2 | 0.211 | -0.344 | -0.294 | -0.0405 | -0.138 | -0.205 | 0.226 | -0.273
O=C1N[C@@H](Cc2ccccc2)C(=O)N2[C@@H]1C[C@@H](C(=O)O)[C@H]2c1ccc(O)cc1 | 1.31 | 0.731 | 0.707 | -0.485 (inactive) | 0.727 | 0.86 | 0.315 | 1.45 | 1.63 | 0.853 | 0.436 | 2.57 | 0.572 | 0.58 | -0.661 | 0.0718 | 0.0711 | -0.0382 | 0.466 | 0.431
C[C@]1(C(=O)NCCN2CCOCC2)c2ccccc2C(=O)N(Cc2cc(F)cc(C(F)(F)F)c2)[C@H]1c1ccc(CO)cc1 | 1.81 | -0.0342 | 0.841 | -0.0156 (inactive) | -0.134 | -0.626 | -1.01 | -0.0362 | -0.876 | 0.59 | 1.38 | -1.06 | -1.37 | -0.17 | -1.02 | -0.148 | -0.0222 | -0.41 | 1.88 | 2.4
